Source: PubChem BioAssay (National Center for Advancing Translational Sciences (NCATS))
CtBP-E1A inh: blocks the CtBP interaction with E1A | AID 651724 | activity change, % (concentration not given with the values) | 340,000 tested, 0.49% active | AlphaScreen GST-E1A/His-CtBP binding, 1536-well; hits give low values; in the data active = activity change below about -65%; inconclusive = mostly about -30% to -63%
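Homogeneous bead-based format: GST-tagged E1A captured on glutathione donor beads, His-tagged CtBP on nickel acceptor beads; compounds precede bead addition by 2 h at 37 °C.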
G9a inh: inhibitors of human histone lysine methyltransferase G9a | Q96KQ7 | G9a H3K9 monomethylation, AlphaScreen, 2 h | Potency, µM (top dose mostly 102 µM), usual class: inhibitors | 350,000 tested, 8.8% active | AID 504332; also: nearly all actives have a fitted effect of over 75% in size
Target sequence (Q96KQ7 913-1193 limits assumed): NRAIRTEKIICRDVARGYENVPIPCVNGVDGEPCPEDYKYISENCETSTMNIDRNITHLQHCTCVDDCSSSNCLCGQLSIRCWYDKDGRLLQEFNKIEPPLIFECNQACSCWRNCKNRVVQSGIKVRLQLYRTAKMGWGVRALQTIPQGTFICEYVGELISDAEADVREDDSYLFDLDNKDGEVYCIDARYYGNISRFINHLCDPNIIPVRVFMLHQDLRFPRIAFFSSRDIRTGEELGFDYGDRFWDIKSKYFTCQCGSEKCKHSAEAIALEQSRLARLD
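AlphaScreen detection with an anti-monomethyl H3K9 antibody quantified product after a 2 h room-temperature reaction containing 500 nM biotinylated H3K9 peptide, 20 µM SAM and 20 nM enzyme, which had been preincubated 15 min with compound.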
BAZ2B block: blocks human BAZ2B; Q9UIF8; AlphaScreen BAZ2B-H3K14Ac peptide displacement; Potency, µM (highest dose often 114 µM), hits mostly inhibitors; 360,000 tested, 4.4% active; also: nearly all actives have a fitted effect of over 60% in size
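Inhibition is scored as reduced AlphaScreen emission. The BAZ2B/b-H3(5-23)K14Ac complex (50 nM each) in PBS pH 7.4, 0.01% Tween-20 meets compound (up to 110 uM) for 30 min at RT before bead addition.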
Six1-Eya2 blk: inhibitors of human Six1/Eya2 interaction; Q15475+O00167; AlphaScreen GST-Six1/His-Eya2 binding, biochemical; hits give low values; activity change, % (no concentration beside the values); 360,000 tested, 0.56% active; AID 651725; in the data active = activity change below about -65%; inconclusive = mostly about -30% to -63%
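GST-Six1 + His-Eya2 (5X stock: 250/500 nM); Tris pH 8.0, 300 mM NaCl, 0.05% BSA, 0.02% Tween 20; GSH donor/Ni acceptor beads; 1 h 37 °C dark; AlphaScreen readout.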
JMJD2A Tudor inh: JMJD2A Tudor domain (human) inhibition. O75164. AlphaScreen JMJD2A-Tudor / H3K4me3 peptide binding. Potency, µM (series often up to 114 µM), hits mostly inhibitors. 390,000 tested, 4.4% active; also: nearly all actives have a fitted effect of over 50% in size
HP1b chromo inh: blocks HP1-beta chromodomain binding to methylated histone tails; P83916; AlphaScreen HP1-beta / biotin-H3K9me3 peptide binding; Potency, µM (series often up to 114 µM), most hits filed as inhibitors; 390,000 tested, 0.56% active; also: nearly all actives have a fitted effect of over 70% in size
Target sequence (P83916 whole entry, looked up): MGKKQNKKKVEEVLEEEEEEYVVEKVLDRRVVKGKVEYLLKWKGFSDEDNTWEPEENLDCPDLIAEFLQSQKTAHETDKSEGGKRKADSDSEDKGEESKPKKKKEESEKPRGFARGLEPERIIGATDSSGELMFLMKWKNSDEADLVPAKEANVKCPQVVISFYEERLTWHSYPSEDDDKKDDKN
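Compound inhibition of the preformed complex between 50 nM HP1-beta and 50 nM biotinylated H3K9me3 peptide was read by AlphaScreen. Buffer was PBS pH 7.4 with 0.01% Tween-20. Incubations ran 30 min at room temperature, with 10 ug/mL donor/acceptor beads.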
Hits are given with their value; . = inactive; ? = inconclusive; / = no result shown; ! = not active in a repeat; [ ] = remark or other dose. Rows were chosen to be rich in hits. Some 10% of all compounds tested hit in one or more screens of this group. Unless noted, calls follow the shape of the dose curve; as a rule, active = well fitted inhibition curve with a large enough effect; inconclusive = small, poorly fitted or top-dose-only effect; inactive = no such curve, though single readings can be large or run the other way.

SMILES	CtBP-E1A inh	G9a inh	BAZ2B block	Six1-Eya2 blk	JMJD2A Tudor inh	HP1b chromo inh
CCCCCCN1C[C@H](O)[C@@H](n2cc(-c3ccc(F)cc3)nn2)C[C@@H]1c1ccc(C)cc1	.	/	/	.	/	/
CCOc1ccc(CN2CCN(C(=O)c3ccco3)CC2)cc1	.	32µM	.	.	20µM	?
Cc1ccc(-c2cc(C(=O)Nc3ccc(SC(F)F)cc3)no2)cc1F	/	?	?	/	.	.
CC(=O)NCCNC(=O)c1ccc(Sc2ccccc2)c([N+](=O)[O-])c1	/	.	.	.	.	.
O=[N+]([O-])c1cc(Cl)cc(/C=N/Nc2nc3ccccc3s2)c1O	/	/	6.3µM	.	.[11.4 µM]	?
COc1ccc(N2CCN(CC(O)COc3ccc(F)cc3)CC2)cc1 (stereo unspecified)	.	15.8µM	?	.	?	.
FC(F)(F)c1cccc(-n2cc(-c3ccccc3)c3c(N4CCCCC4)ncnc32)c1	/	.	.	/	.	.
CC(C)(C)OC(=O)N1CCC(NC(=O)c2[nH]cnc2C(=O)Nc2cccc(Cl)c2)CC1	.	.[2.33 µM]	.	.	.	.
C=C(C)Cn1c(SCC(=O)Nc2cccc(C)c2)nc2sc3c(c2c1=O)CCCC3	/	.	.	/	.	.
CCCc1nnc(NC(=O)CCC(=O)NC2CCCCC2)s1	/	.	.	.	.	.
CC(=O)NC(c1ccccc1)c1nc(-c2ccc(C)c(C)c2)cs1 (stereo unspecified)	.	/	/	.	/	/
COc1ccc(-c2nc3ccc(C)cn3c2Nc2ccc3c(c2)OCO3)cc1	/	?	/	/	.	.
Cc1ccc(N(CC(=O)NC2CCCC2)C(=O)CNC(=O)c2cccs2)cc1F	.	.	.	.	.	.
Cc1ccc(/C=N/N2CCN(Cc3ccc(Cl)cc3)CC2)o1	.	50µM	?	.	?	.
COc1ccc(NC2=NC(=S)N(c3ccccc3C)C23CCCCC3)cc1	.	?	.	.	.	.
COc1ccc(S(=O)(=O)Cc2ccccc2)cc1N	.	.	.	.	.	.
COc1ccc2c(C)c(CC(=O)NCc3ccccc3Cl)c(=O)oc2c1OC	/	.	.	/	.	.
Cc1nc2nc(C)c(CCC(=O)NCCCN3CCN(c4cccc(Cl)c4)CC3)c(C)n2n1	.	50µM!	?	.	?	.
O=c1c2[nH]c3cc(Br)sc3c2cnn1Cc1ccccc1F	/	/	/	/	39.8µM	/
COc1ccc(OC)c(NC(=O)NC2(C(F)(F)F)Oc3ccccc3O2)c1	.	7.9µM	.	.	.	.
CC(=O)c1c(C)[nH]c(C(=O)NCC2CCCCC2)c1C	.	39.8µM	.	.	.	.
COCCNC(=S)N=Nc1c(O)[nH]c2ccc([N+](=O)[O-])cc12	.	/	.	.	25.1µM	.
Cc1cc(C)n2nc(C(=O)OCC(=O)c3cc(C)n(C)c3C)nc2n1	.	45µM	50µM	.	56µM	.
O=C(CSc1cccc[n+]1[O-])c1ccccc1Br	.	0.5µM	.	.	.	.
Cc1cc(C)c(C(=O)OCC(=O)NC(=O)c2ccccc2)c(C)c1	.	.	.	.	.	.
SMILES	CtBP-E1A inh	G9a inh	BAZ2B block	Six1-Eya2 blk	JMJD2A Tudor inh	HP1b chromo inh
CCOC(=O)C1=C(CSc2nc(CC)c(C)cc2C#N)OC(N)=C(C#N)C1c1ccccc1 (stereo unspecified)	.	40µM	?	.	?	.
Nc1nc2sc3c(c2cc1C(=O)N1CCOCC1)CCCC3	.	?	.	.	14µM	.
O=C(NCCc1nc2ccccc2n1CCCOc1ccc2ccccc2c1)C1CCCCC1	/	/	/	/	.	.
COc1ccc(C(C)=O)cc1COc1ccc(F)cc1	/	.	.	.	.	.
Nn1c(Cc2ccccc2)n[nH]c1=S	.	/	.	.	10µM	.
c1ccc([C@H]2CN3C(=N2)Sc2ccccc23)cc1	.	.[0.501 µM]	.	.	.	.
CCN(CC)CCN(C(=O)CCS(=O)(=O)c1ccccc1)c1nc2cc(C)cc(C)c2s1	.	35µM	.	.	.	.
Cc1nc2c(C(=O)NCc3ccc4c(c3)OCO4)c[nH]n2c(=O)c1Cl	?	.	.	.	.	.
C=CCN1C=C2C(=O)C(C)(OC(=O)c3cccs3)C(=O)C=C2C=C1CCCC(=O)OC (stereo unspecified)	.	.[12.7 µM]	79µM	.	.	.
CNC(=O)COC(=O)c1cc(SC)ccc1Cl	.	.	/	.	.	.
CCCOCC(O)CCc1n[nH]c(=S)n1-c1ccccc1 (stereo unspecified)	.	/	.	.	50.1µM	.
CCCCCC(=O)N/N=C/c1ccc([N+](=O)[O-])o1	.	.	.	.	.	.
O=C(NNC(=O)c1cc2ccccc2oc1=O)c1ccccc1	.	32µM	.	.	.	?
O=C(COC(=O)/C=C/c1ccc([N+](=O)[O-])cc1)NCc1ccco1	.	.	.	.	.	.
COc1cc(CNC2CCCc3ccccc32)cc(OC)c1OC (stereo unspecified)	.	?	71µM	.	10µM	?
CCOc1ccc2nc(N3CCN(C(=O)c4ccc5c(c4)CCCC5)CC3)sc2c1	/	.	.	/	.	.
CC1(C)CC(=O)C(C=NCCN2CCN(C(=O)NC34CC5CC(CC(C5)C3)C4)CC2)=C(O)C1	.	50µM	.	.	.	.
COc1ccc2[nH]c(C)c(CCN3C(=O)OC(C)(C)C3(C)O)c2c1 (stereo unspecified)	.	.	.	.	.	.
COc1ccc(OC)c(-n2c(Cn3c(-c4ccccn4)nc4ccccc43)n[nH]c2=S)c1	/	2.51µM	?	.	7.94µM	?
Clc1ccccc1CN1CCc2nc(N3CCN(c4ncccn4)CC3)ncc2C1	/	?	50µM	/	35µM	?
Cc1ccccc1-c1nnc(SCC(=O)N2CCCC2)o1	.	.	.	.	.	.
COc1ccc(OC)c(CCNC(=O)Cn2ncc3c([nH]c4ccccc43)c2=O)c1	/	.	.	/	.	.
CCN(CC)CCN(C(=O)CCS(=O)(=O)c1ccccc1)c1nc2c(C)cc(C)cc2s1	.	45µM	.	.	.	.
O=C(CCN(CCO)Cc1ccccc1)Nc1ccc(Br)cc1	.	.	.	.	.	.
Cc1ccc(C(=O)Nc2ccon2)cc1S(=O)(=O)N1CCCC1	.	.	.	.	.	.
O=C(Nc1ccc2nc(SCC(=O)N3CCOCC3)sc2c1)c1ccccc1Cl	/	.	.	/	.	.
N#CCCN1CCCc2cc(N=Nc3ccc(C(F)(F)F)cc3)ccc21	?	/	5.6µM	?	13µM	11µM
CSc1n[nH]c(/N=C/c2oc(O)c3ccccc23)n1	.	20µM	?	.	.	.
